# In PubChem BioAssay (NCI):
# Compounds without any hit were thinned out: in the full panel of roughly 83,000, 20% have a hit.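 Growth was measured after 48 h exposure to one concentration of compound in 96-well plates. Values under 10 count as active.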 Values without a mark were called inactive. Activity calls are given as the source filed them.
# Columns and labels:
# Assay in all cases: NCI-60 one-dose screen, 48 h (100 = growth as untreated, 0 = no growth, -100 = all killed)
# Settings in all cases: 10 µM
# HCT-15 colon = system: HCT-15 colon
# HT29 colon = system: HT29 colon
# SNB-75 CNS = system: SNB-75 CNS
# SNB-19 CNS = system: SNB-19 CNS
# U251 CNS = system: U251 CNS
# PC-3 prostate = system: PC-3 prostate
# SK-MEL-5 melanoma = system: SK-MEL-5 melanoma
# UACC-62 melanoma = system: UACC-62 melanoma
# LOX IMVI melanoma = system: LOX IMVI melanoma
# SK-MEL-28 melanoma = system: SK-MEL-28 melanoma
# SK-MEL-2 melanoma = system: SK-MEL-2 melanoma
# EKVX NSCLC = system: EKVX NSCLC
# SN12C renal = system: SN12C renal
# UO-31 renal = system: UO-31 renal
# TK-10 renal = system: TK-10 renal
# ACHN renal = system: ACHN renal
# CAKI-1 renal = system: CAKI-1 renal
# A498 renal = system: A498 renal
# CCRF-CEM leukemia = system: CCRF-CEM leukemia
# MOLT-4 leukemia = system: MOLT-4 leukemia
SMILES,growth (HCT-15 colon),growth (HT29 colon),growth (SNB-75 CNS),growth (SNB-19 CNS),growth (U251 CNS),growth (PC-3 prostate),growth (SK-MEL-5 melanoma),growth (UACC-62 melanoma),growth (LOX IMVI melanoma),growth (SK-MEL-28 melanoma),growth (SK-MEL-2 melanoma),growth (EKVX NSCLC),growth (SN12C renal),growth (UO-31 renal),growth (TK-10 renal),growth (ACHN renal),growth (CAKI-1 renal),growth (A498 renal),growth (CCRF-CEM leukemia),growth (MOLT-4 leukemia)
CC1(C)[C@@H](NCO)CC[C@]2(C)[C@H]3C(=O)C=C4[C@@H]5C[C@](C)(CO)CC[C@]5(C)CC[C@@]4(C)[C@]3(C)CC[C@@H]12,13.6%,13.9%,106%,70.1%,18.9%,31.3%,61%,50.2%,-74.8% (active),-29.5% (active),94.6%,75.5%,72%,54.9%,107%,63.1%,59.1%,140%,70.3%,16.5%
N#Cc1ccc(-c2nn(-c3ccc(C(=O)O)cc3)cc2CNc2cccc(Br)c2)cc1,35.5%,50.7%,101%,51.7%,37%,40.1%,24.1%,41.8%,13.2%,35.6%,71.7%,65.9%,59.2%,60.5%,102%,66.8%,73.4%,94.5%,23.7%,23.9%
CO[C@@H]1CSSC1Cn1nc(-c2ccc(Oc3ccccc3)cc2)c2c(N)ncnc21 (stereo not given in full),37.2%,28.5%,97.9%,69.1%,49.5%,43.6%,7.95% (active),-53.9% (active),39.4%,-34.4% (active),27.2%,25.3%,60.6%,21.3%,20.3%,40.4%,32.4%,80.8%,-8.26% (active),-16.6% (active)
CN1CCCN(Cc2ccc(C(=O)Nc3cccc(Nc4ccc5cc(O)ccc5n4)c3)cc2C(F)(F)F)CC1,14.6%,27.8%,32.2%,81.1%,33.7%,51.3%,32.4%,88.1%,-100% (active),-67.9% (active),111%,71.1%,86.8%,91.7%,134%,86.4%,74.7%,139%,-9.62% (active),-6.61% (active)
Cc1ccc(/C=C/C(=O)c2ccc(NC(=O)CSc3nnc(-c4c[nH]c5ccccc45)n3-c3ccccc3)cc2)cc1,79.5%,100%,91.5%,87.9%,78.5%,71.8%,94%,75.8%,78.4%,99.1%,90.5%,77%,76.1%,55.3%,107%,78.3%,80.6%,111%,93.7%,68.3%
CCN1CCN(Cc2ccc(NC(=O)c3cccc(-n4cc(-c5ccc(NC(C)=O)nc5)nn4)c3)cc2C(F)(F)F)CC1,83.9%,61.7%,104%,122%,86.6%,112%,87.3%,82.4%,72.4%,53.3%,106%,105%,95.9%,107%,149%,109%,88.9%,213%,39.2%,80.3%
OCCNc1oc(-c2ccccc2)nc1[P+](c1ccccc1)(c1ccccc1)c1ccccc1,77.8%,10.4%,-1.51% (active),4.29% (active),14.7%,10.6%,-100% (active),-66.4% (active),2.03% (active),3.6% (active),-31.8% (active),23.8%,2.4% (active),71.8%,32.4%,84.4%,75.1%,74.6%,9.78% (active),10.2%
O=C(NO)c1ccc(-c2nc3ccc4[nH]ncc4c3c3c2CCCC3)cc1,-11% (active),6.1% (active),-77.1% (active),-19.4% (active),-39.1% (active),15.8%,-88.9% (active),-65.8% (active),-90.6% (active),-55% (active),-89.7% (active),-19.4% (active),-13.8% (active),-15.8% (active),20.2%,2.16% (active),-0.924% (active),-49.1% (active),5.08% (active),3.76% (active)
